S aureus helic: S. aureus DNA helicase inhibition | purified S. aureus helicase, fluorescence unwinding assay | inhibition, % (concentration not given with the values) | actives 0.05% (n = 120,000) | AID 485395; in the data active means inhibition above about 25%, passing the limit was not always enough;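 further: 0% = mean of negative control wells and 100% = mean of positive control wells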
Sa growth inh: inhibitors of Staphylococcus aureus growth at 42 °C. relative growth, % (no concentration beside the values). S. aureus RN4220 growth, OD600, 20 h; active compounds read low. actives 0.53% (n = 170,000). AID 720641;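 active means relative growth at most 50% at the other temperature and 20+ points below 30 °C, or under 10% at both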
* marks the source's active call; other numbers are inactive results; . = no result given. Rows were chosen to be rich in hits. Some 0.52% of all compounds tested hit in one or more screens of this group.

SMILES	S aureus helic	Sa growth inh
Cc1nccc(-c2cccc(C#N)c2)n1	2.0	77.4
O=C(Cn1ncc2c1-c1ccccc1OC2)NCCCN1CCCC1	9.0	92.6
Cc1nnc(SCC(=O)NC2CCCCCC2)[nH]c1=O	12.0	0.2*
C=CC1=C(C(=O)O)N2C(=O)[C@@H](NC(=O)C(=NO)c3csc(N)n3)[C@H]2SC1	.	-0.1*
Oc1c(CN2CCc3ccccc3C2)cc(Cl)c2cccnc12	-12.0	.
O=C(NC(SC1=NCCS1)C(=O)c1ccccc1)c1ccccc1 (centres undefined)	-15.0	98.8
Cc1noc2c1C(c1ccccc1)C1=C(CC(C)(C)CC1=O)N2 (centres undefined)	1.0	102.3
CCc1ccc(-n2c(=O)oc3ccc(Cl)cc3c2=O)cc1	7.0	45.8
Cc1ccc(Cc2cn3cc(-c4ccc(F)cc4)nc3s2)cc1	.	95.8
N#CC(Cc1ccccc1)Sc1nnc2sc3ccccc3n12 (centres undefined)	13.0	96.9
N#Cc1ccc(Cl)cc1N=Cc1ccco1	4.0	84.3
CN1CCC(NC(=O)c2cccs2)CC1	1.0	109.5
CCCN1CCN(CCCNC(=O)c2cc3c(-c4ccc(OC)c(OC)c4)nn(C)c3s2)CC1	50.0*	131.2
CCC(C)S(=O)(=O)c1oc(-c2ccc(F)cc2)nc1S(=O)(=O)c1ccc(C)cc1 (centres undefined)	28.0	79.9
Cc1noc(C)c1C(=O)Nc1nnc(SCc2ccc(Cl)cc2)s1	4.0	4.9*
Oc1ccccc1/C=N/[n+]1ccccc1	-1.0	85.7
CC(C)=NNc1nc(Cl)c(C#N)c(Cl)c1Cl	.	6.4*
N#CC(C#N)=C(Nc1ccccc1Cl)SCc1cccc(F)c1	1.0	0.1*
Nn1c(Cc2ccccc2F)nnc1SCc1cc(=O)oc2cc(O)c(O)cc12	55.0*	138.6
CCOC(=O)c1c(/C=C/C(=O)O)c(C)n(CC)c1C	6.0	92.2
CCCCS(=O)c1sc2nc(C)cc(C)c2c1N (centres undefined)	4.0	81.2
Nc1nc2ccccc2n1Cc1ccccc1F	-13.0	102.2
CCOC(=O)c1c(-c2ccccc2)oc2ccc(OCC)cc12	10.0	48.0*
CCOC(=O)c1cccc2c1-c1ccccc1/C2=N/O	4.0	44.3*
CO/N=C(\C(=O)O)c1csc(N)n1	17.0	92.1
SMILES	S aureus helic	Sa growth inh
O=C(c1ccccc1)N1CCCC(c2nc3c(nnn3Cc3ccc(F)cc3F)c(=O)[nH]2)C1 (centres undefined)	.	91.1
C[n+]1ccc(/C=C/c2ccccc2F)c2ccccc21	25.0	6.9
O=C(Nc1ncnc2sccc12)c1cccs1	4.0	59.5
Cc1ccc2oc(-c3ccccc3)cc(=O)c2c1	.	97.5
NC(=S)COc1ccc(F)cc1	25.0*	100.1
CCCn1c(NC(=O)CCC2CCCC2)nc2ccccc21	20.0	147.3
COc1cc(C(=O)Oc2cc(C)cc(C)c2)cc(OC)c1OC	.	103.3
Cc1ccc(N)c(C(O)(C(F)(F)F)C(F)(F)F)c1	16.0	.
CC(C)C1O/C(=N\C(=O)Nc2ccc(Cl)c(Cl)c2)NC1=O (centres undefined)	-3.0	0.5*
CC1(C)CC(N2CCCC2)=C/C(=N/NC(=O)c2cccnc2)C1	-8.0	64.8
CN1C=C/C(=C\c2cc[n+](C)c3ccccc23)c2ccccc21	86.0*	0.6*
CN1C2=C(C(=O)CCC2)C(c2ccccc2)C2=C1CCCC2=O	18.0	98.5
CC1CC(C)CN(CCCNC(=O)c2ccc3c(c2)N(C)CCS3)C1 (centres undefined)	31.0	102.6
CCOc1ccc(Cn2nnc3c(=O)[nH]c(C4CCN(C(=O)c5ccccc5)CC4)nc32)cc1	.	-0.3*
Cc1nc(-c2ccc3[nH]c(=O)oc3c2)cs1	18.0	-1.1*
CCc1nnc(NS(=O)(=O)c2ccc(N)cc2)s1	3.0	9.7*
O=C(c1ccco1)N1CCN(C(=O)c2sc3ccccc3c2Cl)CC1	.	91.4
Cc1ccc2[nH]c(C)cc(=S)c2c1	1.0	5.8*
O=C(c1cnn(-c2ccccc2)n1)N(Cc1nc2ccccc2c(=O)[nH]1)CC1CCCO1 (centres undefined)	-11.0	90.2
Cc1ccc(C)c([C@H]2[C@H](C(=O)c3ccccc3)N3c4ccccc4C=CC3C2(C#N)C#N)c1 (some centres undefined)	-6.0	56.4
NNC(=O)c1cc2ncc(C(F)(F)F)cc2s1	29.0	0.0*
CCCCOc1ccc(C(=O)N2CCCCC2CCN2CCOCC2)cc1 (centres undefined)	.	100.0
Cc1ccc2c(=O)cc(CSCC(=O)Nc3nnc(C)s3)[nH]c2c1	.	95.3
Fc1cccc(Cl)c1-c1nn[nH]n1	13.0	110.4
CCOC(=O)/C(C#N)=N/Nc1ccc(SC(F)F)cc1	10.0	33.5
CN(C)/C=C/C(=O)c1ccccc1	10.0	84.3
Cc1nn(-c2ccccc2)c2[nH]cc(C(=O)Nc3ccccc3)c(=O)c12	5.0	8.8*
CC(C)c1nnc(NC(=O)c2nc(S(=O)(=O)Cc3ccccc3)ncc2Cl)s1	.	7.3*

Screening data: PubChem BioAssay, ICCB-Longwood Screening Facility, Harvard Medical School
